TDP1 block = qHTS Assay for Inhibitors of Tyrosyl-DNA Phosphodiesterase (TDP1) | Tyrosyl-DNA phosphodiesterase 1 (Homo sapiens), Q9NUW8 | AID 485290, 2010 | Potency, µM (doses to about 130 µM), for inactives: at the top dose activity change, negative = inhibition, actives largely listed as inhibitors | recombinant TDP1, AlphaScreen DNA substrate cleavage | 350,000 compounds, 0.28% hits; further: potency means the concentration at half of the fitted maximal effect; on the % scale 0 is the no-effect control and ±100 the full control effect; nearly all actives have a fitted effect of over 40% in size
Target sequence (Q9NUW8 whole entry, looked up): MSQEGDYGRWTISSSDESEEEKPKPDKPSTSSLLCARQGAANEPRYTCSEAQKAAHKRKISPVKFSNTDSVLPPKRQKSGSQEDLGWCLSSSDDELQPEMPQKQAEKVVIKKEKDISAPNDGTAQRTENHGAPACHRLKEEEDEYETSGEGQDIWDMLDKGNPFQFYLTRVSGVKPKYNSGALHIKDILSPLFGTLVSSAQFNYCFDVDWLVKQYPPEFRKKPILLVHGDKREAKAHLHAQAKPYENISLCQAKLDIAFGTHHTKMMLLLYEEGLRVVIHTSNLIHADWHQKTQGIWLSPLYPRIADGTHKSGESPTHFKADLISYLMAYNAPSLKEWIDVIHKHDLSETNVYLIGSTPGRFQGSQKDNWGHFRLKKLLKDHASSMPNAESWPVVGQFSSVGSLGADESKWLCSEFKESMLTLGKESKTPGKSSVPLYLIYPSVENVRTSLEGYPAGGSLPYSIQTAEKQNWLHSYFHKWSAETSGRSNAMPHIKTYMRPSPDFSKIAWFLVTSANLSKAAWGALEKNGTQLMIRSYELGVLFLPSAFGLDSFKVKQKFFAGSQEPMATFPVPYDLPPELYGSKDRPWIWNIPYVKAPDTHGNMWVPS
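AlphaScreen read-out: signal falls as enzyme removes the 3' tyrosine-FITC from a 5'-biotinylated DNA oligo (15 nM, 5 min, RT). Enzyme was E. coli-made recombinant Tdp1 at 1 nM, exposed to compound for 15 min beforehand; beads 10 ug/ml, 10 min.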
HepG2 tox = qHTS for Inhibitors of TGF-b: Cytotox Counterscreen; HepG2 CAGA-GFP viability, ATP luminescence, 18 h; Potency, µM (series often up to 46.1 µM), for the others: top-dose activity change, negative = cytotoxicity, hits mostly cytotoxic; 410,000 compounds, 0.76% hits; AID 588856, 2011; further: potency means the concentration at half of the fitted maximal effect
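HepG2 CAGA-GFP cells (1000/well, DMEM with 1% FBS) received compound, then TGF-beta at 500 pg/mL final, and were incubated 18 hours at 37 degrees C. Viability was read by CellTiter-Glo luminescence. Media-only wells were set as complete cell-killing and DMSO as no toxicity.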
TGFb SMAD3 inh = qHTS for Inhibitors of TGF-b. HepG2 CAGA-GFP TGF-b/SMAD3 reporter, GFP fluorescence, 18 h; TGF-beta stimulated, 500 pg/mL final. Potency, µM (doses to about 46.1 µM), for the others: top-dose activity, negative = inhibition, usual class: inhibitors. 410,000 compounds, 1.2% hits. AID 588855, 2011; further: potency means the concentration at half of the fitted maximal effect; on the % scale 0 is the no-effect control and ±100 the full control effect; nearly all actives have a fitted effect of over 65% in size
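Smad-responsive CAGA-GFP expression was quantified in HEPG2 cells exposed to compounds and 500 pg/mL final TGF-beta for 18 h at 37 degrees C; unstimulated wells defined full inhibition.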
DT40 TDP1 CPT = qHTS for Inhibitors of human tyrosyl-DNA phosphodiesterase 1 (TDP1): qHTS in cells in presence of CPT. chicken DT40 Tdp1-/-;hTDP1 cells + 20 nM CPT, ATP luminescence, 48 h. Potency, µM (doses to about 46.2 µM), for the others: at the highest dose activity change, negative = growth inhibition, actives largely listed as inhibitors. 420,000 compounds, 12% hits; further: potency means the concentration at half of the fitted maximal effect; on the % scale 0 is the no-effect control and ±100 the full control effect; nearly all actives have a fitted effect of over 55% in size
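Chicken DT40 Tdp1-/- cells complemented with human TDP1, 400 cells/well, exposed to compounds plus 20 nM camptothecin for at least 48 h at 37 C; viability read as ATP content by CellTiter-Glo luminescence.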
TDP1 cell noCPT = qHTS for Inhibitors of human tyrosyl-DNA phosphodiesterase 1 (TDP1): qHTS in cells in absence of CPT. DT40 Tdp1-/- hTDP1 cells, no CPT, ATP luminescence, 48 h. Potency, µM (top dose mostly 46.2 µM), without a hit: at the highest dose activity change, negative = growth inhibition, actives largely listed as inhibitors. 420,000 compounds, 15% hits; further: potency means the concentration at half of the fitted maximal effect; on the % scale 0 is the no-effect control and ±100 the full control effect; nearly all actives have a fitted effect of over 55% in size
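Growth of hTDP1-complemented DT40 Tdp1-knockout cells is measured by ATP luminescence after at least 48 hr compound exposure at 37 °C, with DMSO substituting for the 20 nM CPT used in the parallel screen.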
IL1B secr inh = qHTS for Inhibitors of Inflammasome Signaling: IL-1-beta AlphaLISA Primary Screen. THP-1 LPS/ATP IL-1B secretion, AlphaLISA, 16 h; active compounds read low. activity change, % at 57.5 µM. 360,000 compounds, 4.7% hits. AID 743279, 2014; in the data active means activity change below about -50%; inconclusive means mostly about -30% to -49%; further: on the % scale 0 is the no-effect control and ±100 the full control effect
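Secreted IL-1B measured by AlphaLISA bead assay after 16 h compound exposure of THP-1 cells; compounds (final up to 57.5 uM) added 1 h before LPS (250 ng/mL) and ATP (1.25 mM) stimulation; lower signal means less secretion.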
The depositor's hits bear a star; i = inactive; ? = inconclusive; / = not tested or not shown; [ ] = dose if it differs, or a comment. Most compounds without a hit are left out; they make up all but 19% or so of the library. Unless noted, the call rests on the fitted dose curve; in most records, active means well fitted curve in the direction sought with a large enough effect; inconclusive means small, poorly fitted or top-dose-only effect, or another doubt; inactive means no such curve, though single readings can be large; an effect the other way counts as inactive or inconclusive.

SMILES	TDP1 block	HepG2 tox	TGFb SMAD3 inh	DT40 TDP1 CPT	TDP1 cell noCPT	IL1B secr inh
CC(C)(C)C(=O)NC(=S)NNC(=O)c1ccc(-c2ccccc2)cc1	10%	-51%	10µM*	3.3µM*	2.1µM*	142
COc1ccc(CCn2c(SCCN3CCCCC3)nc3ccccc3c2=O)cc1OC	4%	-26%	12%	?	16µM*	-28
O=S(=O)(NCC1CN(S(=O)(=O)c2c(F)cccc2F)C1)c1ccc2c(c1)OCCO2	1%	-11%	-18%	/	/	/
CC(=O)N1c2ccc(S(=O)(=O)N3CCC(C(=O)N4CCC(C)CC4)CC3)cc2CC1C (stereo not drawn)	4%	11%	-21%	?	?	?
COC(=O)CSc1cc(SCC(=O)OC)c(C#N)c(SCC(=O)OC)c1	-8%	-13%	-20%	-13%	-14%	-113*
O=C(CCc1nc2ccccc2c(=O)[nH]1)OCCOc1ccc(Cl)cc1	?	2%	-2%	-17%	-25%	-15
O=C(NCCn1cc(SCc2ccccc2F)c2ccccc21)c1cccs1	6%	-29%	10µM*	?	21µM*	/
COc1ccccc1N(C)S(=O)(=O)c1ccc(C(=O)NCC(C)C)cc1	5%	-2%	3%	-20%	?	16
COC(=O)CCSc1nc2sc3c(c2c(=O)n1Cc1ccccc1)CCC(C(C)(C)C)C3 (stereo not drawn)	5%[12.3 µM]	-2%	34%	?	?	/
CC(C)OC(=O)c1cccnc1SCC(=O)Nc1ccc(C(F)(F)F)cc1Cl	-3%	2%	-10%	-28%	-22%	/
O=C(NCC(c1cccnc1)N1CCc2ccccc21)c1ccc(F)c(F)c1 (stereo not drawn)	5%	-30%	?	13µM*	9.2µM*	/
CCCCOC(=O)CSc1nc2c(c(=O)[nH]c(=O)n2C)n1C/C=C(\C)Cl	1%	-16%	9%	?	16µM*	20
COc1cc(C(=O)Nc2cccc(-c3nnc(-c4ccco4)o3)c2)ccc1OC(C)=O	9%	2%	2%	13µM*	16µM*	-88*
Cc1ccc(-c2nnc(N3CCC(C)CC3)c3ccccc23)cc1C	2%	-20%	?	6.5µM*	9.2µM*	-95*
CCc1cc2c(nc1CC)CCN(CC/C(C)=N/O[C@@H](C)c1cn([C@@H]3COC[C@@H]3O)nn1)C2	9%[21 µM]	/	/	/	/	/
CC[C@@H](C)[C@@H]1CN([C@@H](CN2CCC[C@H]2CN2C(N)=NC[C@H]2CC(C)C)C(C)C)C(=N)N1CCCC1CCCC1	-3%	-14%	-4%	?	?	?
O=C(OCC(=O)N(Cc1ccccc1)Cc1ccccc1)c1ccccc1O	-5%	-9%	1%	18µM*	?	26
COc1ccc(Nc2nc(N)c([N+](=O)[O-])c(NC3CCCCC3)n2)cc1	/	22µM*	?	16µM*	?	-95*
Cc1cccc(C)c1OCC(=O)Nc1c(C(=O)c2ccc(Br)cc2)oc2ccccc12	5%	1%	2%	-6%	?	/
COC(=O)c1sccc1NC(=S)N1CCN(c2cccc(C)c2C)CC1	3%	2%	?	18µM*	23µM*	19
C=CCCCCCCC=C	10%	/	/	/	/	/
O=C(N/N=C/c1c[nH]c2ccccc12)c1cc(-c2cccc3ccccc23)n[nH]1	7%	-24%	?	?	?	-52*
CCOC(=O)C1CCC(CN(Cc2c(Cl)cccc2Cl)S(=O)(=O)c2ccc(F)c(C)c2)CC1 (stereo not drawn)	5%	4%	5%	?	?	/
CC(C(=O)NCCCn1ccnc1)(c1ccccc1)c1ccccc1	/	8%	-6%	15µM*	18µM*	-28
CC(C(=O)c1ccc(-c2ccccc2)cc1)[n+]1cccc(NC(=O)c2ccccc2)c1 (stereo not drawn)	10%	-28%	?	18µM*	15µM*	?
SMILES	TDP1 block	HepG2 tox	TGFb SMAD3 inh	DT40 TDP1 CPT	TDP1 cell noCPT	IL1B secr inh
O=C(NCCCN1CCCC1=O)C(=O)NCC1OCCCN1S(=O)(=O)c1cc(F)ccc1F (stereo not drawn)	1%	-9%	0%	-5%	-16%	i
Cc1cccc(N2CCN(S(=O)(=O)c3c(C(=O)N4CCCCC4)c(C)n(C)c3C)CC2)c1C	8%	-3%	-1%	?	?	0
COc1ccc2c(c1)CCc1cnc(-n3ncc(C(=O)NC4CCOC4)c3C3CC3)nc1-2 (stereo not drawn)	/	/	/	-8%[9.04 µM]	?	/
CCCc1c(-c2cccc(Cl)c2)ncn1Cc1ccccc1OC	/	/	/	5.8µM*	9.2µM*	?
CNC1C(O)[C@@H]2OC(O[C@@H]3C(O)C(O)C(N)C[C@H]3N)C(N)C[C@H]2O[C@H]1O[C@@H]1OC(CO)C(N)C(O)C1O (stereo partly drawn)	7%[56.1 µM]	/	/	1%	-5%	/
Cc1[nH]nc2nc(SCC(=O)NCC3CCCO3)n(-c3ccc(Br)cc3)c(=N)c12 (stereo not drawn)	0%	3%	-2%	15µM*	?	-24
CCNC(=S)N/N=C1\C(=O)c2cccc3cccc1c23	7%	-7%	-9%	11%	-15%	14
COc1ncc2nc(-c3cc(F)cc(F)c3)c(=O)n(C[C@H]3CCCO3)c2n1	/	/	/	19%	15%	/
O=C(Nc1ccc(C(=O)N2CCCCC2)cc1)c1nsc2ccccc12	8%	-75%	9%	21µM*	21µM*	/
Cc1cc(C)c(S(=O)(=O)N2CCC(N3CCN(Cc4ccccc4)C(=O)C3=O)CC2)c(C)c1	0%	15%	-2%	-18%	-17%	/

Bioassay records (PubChem BioAssay)
